# Reference: PubChem BioAssay (NCATS)
# Inconclusive results are not listed. Where a call stands in place of a potency, no number is given. Active and inactive are the calls of the source. Unless noted, calls follow the shape of the full dose curve.
# Legend:
# [1] = qHTS for Inhibitors of the Functional Ribonucleoprotein Complex (vRNP) of Lassa (LASV) Arenavirus: Viability assay - alamar blue signal for LASV Primary Screen (AID 1347083; calls by dose curve; tested in HEK293 reporter line; also: nearly all actives have a fitted effect of over 80% in size; also: potency is read from the fitted curve at half-maximal effect)
# [2] = Cytotoxicity counterscreen for inhibitors of SARS-CoV-2 cell entry (AID 1645845); also: nearly all actives have a fitted effect of over 50% in size; also: potency is read from the fitted curve at half-maximal effect
# How it was run: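 ATP-content luminescence (ATPLite 1step, 15 min RT) read after 48 h compound exposure of Expi293F cells stably expressing human ACE2; normalized to cells-only wells and media-only wells.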
# [3] = Primary qHTS to identify inhibitors of SARS-CoV-2 cell entry (AID 1645846); settings: activity change, negative = inhibition: at 57.1 µM (top of the series) unless noted; also: nearly all actives have a fitted effect of over 45% in size; also: potency is read from the fitted curve at half-maximal effect
# How it was run: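 Entry measured by luciferase signal 48 h after adding SARS-CoV-2-S pseudotyped MLV particles to HEK293-ACE2 cells preincubated 1 h with compounds. Normalisation: bald particles and spike particles.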
# [4] = target: Nucleoprotein (Lymphocytic choriomeningitis virus (strain Armstrong)) (UniProt P09992); assay: qHTS for Inhibitors of the Functional Ribonucleoprotein Complex (vRNP) of Lymphocytic Choriomeningitis Arenaviruses (LCMV): LCMV Primary Screen - GLuc reporter signal (AID 1347086); also: potency is read from the fitted curve at half-maximal effect; nearly all actives have a fitted effect of over 70% in size
# Nucleoprotein (Lymphocytic choriomeningitis virus (strain Armstrong)), sequence (P09992 whole entry, looked up): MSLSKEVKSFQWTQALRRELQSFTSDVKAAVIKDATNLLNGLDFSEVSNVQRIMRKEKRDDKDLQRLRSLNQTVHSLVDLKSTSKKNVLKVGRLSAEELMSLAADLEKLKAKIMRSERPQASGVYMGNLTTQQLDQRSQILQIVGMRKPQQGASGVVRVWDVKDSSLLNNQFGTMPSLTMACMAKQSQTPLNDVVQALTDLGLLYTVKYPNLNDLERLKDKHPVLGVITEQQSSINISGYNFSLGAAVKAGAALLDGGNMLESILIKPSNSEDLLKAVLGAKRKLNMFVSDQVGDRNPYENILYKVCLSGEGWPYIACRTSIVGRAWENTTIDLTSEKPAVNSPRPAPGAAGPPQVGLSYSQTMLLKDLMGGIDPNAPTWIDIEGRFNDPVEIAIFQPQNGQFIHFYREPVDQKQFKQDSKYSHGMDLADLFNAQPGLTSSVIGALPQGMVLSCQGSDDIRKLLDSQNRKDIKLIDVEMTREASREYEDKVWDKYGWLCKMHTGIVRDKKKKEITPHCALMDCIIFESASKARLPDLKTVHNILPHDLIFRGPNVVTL
# [5] = VSVG counterscreen qHTS to identify inhibitors of SARS-CoV-2 cell entry (AID 1645847); also: potency is read from the fitted curve at half-maximal effect; nearly all actives have a fitted effect of over 65% in size
# How it was run: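 Luminescence read after 48 h infection at 37 C with VSV-G-pseudotyped MLV particles, following 1 h compound exposure of Expi293F cells stably expressing human ACE2; scaled between bald particle and VSV-G particle wells.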
# [6] = qHTS for Inhibitors of the Functional Ribonucleoprotein Complex (vRNP) of Lymphocytic Choriomeningitis Arenaviruses (LCMV): Viability assay - alamar blue signal for LCMV Primary Screen (AID 1347085; calls by dose curve; tested in HEK293 reporter line; also: nearly all actives have a fitted effect of over 80% in size)
# [7] = target: Alpha-galactosidase (Coffea arabica) (UniProt Q42656); assay: Counterscreen for Glucocerebrosidase Inhibitors: qHTS Assay for Coffee Bean alpha-Galactosidase at pH 4.5 (AID 957; active = well fitted curve in the direction sought with a large enough effect; an effect the other way counts as inactive or inconclusive)
# Alpha-galactosidase (Coffea arabica), sequence (Q42656 whole entry, looked up): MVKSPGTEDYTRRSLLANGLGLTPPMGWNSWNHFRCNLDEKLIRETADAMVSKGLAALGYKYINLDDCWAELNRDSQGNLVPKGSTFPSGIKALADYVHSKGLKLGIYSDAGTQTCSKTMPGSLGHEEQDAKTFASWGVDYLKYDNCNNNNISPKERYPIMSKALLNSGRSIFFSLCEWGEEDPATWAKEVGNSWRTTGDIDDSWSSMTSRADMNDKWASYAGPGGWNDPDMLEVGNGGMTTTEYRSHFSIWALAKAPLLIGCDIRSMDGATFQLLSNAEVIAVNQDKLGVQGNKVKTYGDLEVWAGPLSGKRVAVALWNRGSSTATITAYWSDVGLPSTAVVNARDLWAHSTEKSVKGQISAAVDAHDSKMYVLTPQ
# How it was run: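 Fluorogenic qHTS at pH 4.5 (citrate buffer with Tween-20): 2 nM enzyme, 80 uM 4-MU-alpha-galactoside substrate, compound titrated 0.7 nM to 77 uM, 20 min room temperature. Glycine/NaOH stop; 4-MU read Ex 365/Em 440; Hill-equation AC50 against no-enzyme and enzyme controls.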
# [8] = target: Alpha-galactosidase (Coffea arabica) (UniProt Q42656); assay: Counterscreen for Glucocerebrosidase Inhibitors: qHTS Assay for Coffee Bean alpha-Galactosidase at pH 5.9 (AID 998; active = well fitted curve in the direction sought with a large enough effect; an effect the other way counts as inactive or inconclusive)
# How it was run: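 Fluorogenic 4-MU substrate hydrolysis, 80 uM substrate and 2 nM coffee bean alpha-galactosidase, pH 5.9 citrate buffer, 20 min at room temperature, then NaOH/glycine stop. Titration 0.7 nM–77 uM, normalized to no-enzyme and enzyme controls, AC50 via Hill equation.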
# [9] = High Content Imaging Cell-Based qHTS for Inhibitors of the mTORC1 Signaling Pathway in MEF (Tsc2-/-, p53-/-) Cells (AID 2666; active = well fitted curve in the direction sought with a large enough effect; an effect the other way counts as inactive or inconclusive;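 also: percent of cells scored positive for phospho-rpS6 Ser235/236 immunostaining by imaging; potency is read from the fitted curve at half-maximal effect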)
# How it was run: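 Tsc2-/-, p53-/- MEFs (empty-vector stable) grown in DMEM + 10% FBS were exposed to compounds for 24 hrs at 37 degree Celsius, fixed, and stained with Alexa-488 anti-phospho-rpS6 Ser235/236 plus Hoechst. Imaging gave the percentage of positive cells per well.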
# [10] = High Content Imaging Cell-Based qHTS for Inhibitors of the mTORC1 Signaling Pathway in MEF Cells (AID 2667; active = well fitted curve in the direction sought with a large enough effect; an effect the other way counts as inactive or inconclusive; also: potency is read from the fitted curve at half-maximal effect)
# How it was run: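 Tsc2-/-, p53-/- MEFs stably re-expressing WT Tsc2, grown in DMEM + 10% FBS, were treated with compounds for 24 hrs at 37 degree Celsius, fixed, and stained with Alexa-488 phospho-rpS6 Ser235/236 antibody plus Hoechst; results given as % positive cells.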
# [11] = Validation screen for inhibitors of Lassa infection (AID 463096); also: potency is read from the fitted curve at half-maximal effect
# [12] = target: M-phase phosphoprotein 8 (Homo sapiens) (UniProt Q99549); assay: qHTS Validation Assay for Inhibitors for MPP8 Chromodomain Interactions with Methylated Histone Tails (AID 488949; active = well fitted curve in the direction sought with a large enough effect; an effect the other way counts as inactive or inconclusive;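 also: AlphaScreen signal from MPP8 chromodomain bound to biotinylated H3K9me3 peptide; top concentration of the series differs between compounds; nearly all actives have a fitted effect of over 55% in size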)
# M-phase phosphoprotein 8 (Homo sapiens), sequence (Q99549 whole entry, looked up): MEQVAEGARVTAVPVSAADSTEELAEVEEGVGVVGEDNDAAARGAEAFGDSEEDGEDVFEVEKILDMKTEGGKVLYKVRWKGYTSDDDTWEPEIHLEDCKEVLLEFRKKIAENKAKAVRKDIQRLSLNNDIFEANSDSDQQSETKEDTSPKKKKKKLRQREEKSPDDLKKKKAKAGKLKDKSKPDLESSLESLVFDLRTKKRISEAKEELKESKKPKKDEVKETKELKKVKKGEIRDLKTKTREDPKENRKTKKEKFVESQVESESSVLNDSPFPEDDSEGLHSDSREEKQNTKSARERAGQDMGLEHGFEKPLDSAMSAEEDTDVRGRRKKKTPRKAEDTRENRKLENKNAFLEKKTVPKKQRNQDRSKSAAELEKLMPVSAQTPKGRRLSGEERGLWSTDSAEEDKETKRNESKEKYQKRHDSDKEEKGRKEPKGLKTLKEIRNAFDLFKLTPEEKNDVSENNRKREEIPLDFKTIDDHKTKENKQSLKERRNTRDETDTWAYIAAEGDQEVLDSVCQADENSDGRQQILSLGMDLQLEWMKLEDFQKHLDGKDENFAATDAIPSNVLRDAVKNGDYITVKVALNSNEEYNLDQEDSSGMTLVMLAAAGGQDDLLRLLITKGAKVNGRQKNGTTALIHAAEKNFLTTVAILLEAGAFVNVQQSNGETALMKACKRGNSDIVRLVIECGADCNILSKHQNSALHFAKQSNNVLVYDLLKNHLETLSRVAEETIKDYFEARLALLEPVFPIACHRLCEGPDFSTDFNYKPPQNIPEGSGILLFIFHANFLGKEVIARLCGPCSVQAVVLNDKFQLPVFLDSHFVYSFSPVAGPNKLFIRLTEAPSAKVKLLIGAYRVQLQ
# How it was run: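 AlphaScreen proximity signal from streptavidin donor and Ni-chelate acceptor beads (10 ug/mL each) reported binding of MPP8 to trimethyl-K9 H3(1-18) peptide, both at 50 nM. The complex formed 30 min before a 30 min compound exposure at room temperature, in PBS pH 7.4.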
# [13] = target: Glutaminase kidney isoform, mitochondrial (Homo sapiens) (UniProt O94925); assay: qHTS for Inhibitors of Glutaminase (GLS): LOPAC Validation (AID 624146; active = well fitted curve in the direction sought with a large enough effect; an effect the other way counts as inactive or inconclusive;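 also: glutamate product detected by oxidase and peroxidase coupled Amplex red fluorescence gain; nearly all actives have a fitted effect of over 60% in size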)
# Glutaminase kidney isoform, mitochondrial (Homo sapiens), sequence (O94925 whole entry, looked up, canonical isoform): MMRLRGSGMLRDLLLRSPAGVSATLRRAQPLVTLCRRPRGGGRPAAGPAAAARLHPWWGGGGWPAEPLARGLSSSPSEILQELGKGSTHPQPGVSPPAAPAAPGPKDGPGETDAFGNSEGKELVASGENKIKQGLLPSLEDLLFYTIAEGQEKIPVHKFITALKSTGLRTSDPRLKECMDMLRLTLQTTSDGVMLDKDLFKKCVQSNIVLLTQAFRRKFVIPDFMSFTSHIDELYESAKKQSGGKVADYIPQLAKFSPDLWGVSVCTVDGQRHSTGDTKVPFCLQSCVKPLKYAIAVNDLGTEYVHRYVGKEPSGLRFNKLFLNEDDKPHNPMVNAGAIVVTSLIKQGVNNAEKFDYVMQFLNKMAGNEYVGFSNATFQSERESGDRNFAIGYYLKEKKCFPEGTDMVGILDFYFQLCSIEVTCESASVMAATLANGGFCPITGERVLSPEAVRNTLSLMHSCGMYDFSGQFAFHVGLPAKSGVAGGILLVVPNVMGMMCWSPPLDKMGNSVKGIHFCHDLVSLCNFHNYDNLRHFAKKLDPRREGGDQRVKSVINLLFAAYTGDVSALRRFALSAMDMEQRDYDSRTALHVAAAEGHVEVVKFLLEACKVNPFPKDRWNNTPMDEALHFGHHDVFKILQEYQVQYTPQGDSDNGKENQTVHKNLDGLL
# How it was run: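 Coupled fluorescence readout: glutamate oxidase/HRP/Amplex Red detect glutamate formed by hKGA from L-glutamine (1 mM solution added). Buffer 45 mM KH2PO4 pH 8.2, 0.02% Tween-20; reads at t0 and 30 min RT.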
# [14] = target: Bile acid receptor (Homo sapiens) (UniProt Q96RI1); assay: qHTS assay for small molecule agonists of farnesoid X receptor signaling (AID 588527); settings: HEK293T FXR-UAS-bla, beta-lactamase ratio, 16 h; activation: stronger effect = higher value
# Bile acid receptor (Homo sapiens), sequence (Q96RI1 whole entry, looked up): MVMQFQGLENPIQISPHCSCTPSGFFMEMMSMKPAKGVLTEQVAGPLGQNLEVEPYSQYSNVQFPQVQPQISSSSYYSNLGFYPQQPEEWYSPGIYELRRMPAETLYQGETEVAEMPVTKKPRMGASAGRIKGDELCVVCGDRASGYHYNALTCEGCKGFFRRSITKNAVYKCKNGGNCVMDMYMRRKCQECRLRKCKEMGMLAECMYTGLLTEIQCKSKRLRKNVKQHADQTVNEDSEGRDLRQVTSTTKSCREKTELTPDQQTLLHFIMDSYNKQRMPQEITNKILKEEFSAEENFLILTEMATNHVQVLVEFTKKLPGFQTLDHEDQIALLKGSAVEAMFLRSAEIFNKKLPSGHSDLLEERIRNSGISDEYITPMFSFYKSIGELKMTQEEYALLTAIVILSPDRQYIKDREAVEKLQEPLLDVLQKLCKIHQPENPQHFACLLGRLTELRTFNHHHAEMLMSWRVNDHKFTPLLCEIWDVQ
# How it was run: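 Agonist-mode beta-lactamase reporter in GeneBLAzer FXR-UAS-bla HEK293T cells, titration up to 92 uM, 16 h exposure at 37 C, CCF4 fluorescence. Response scaled to DMSO (0%) and 100 uM chenodeoxycholic acid (100%), then Hill-fitted for EC50 and efficacy.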
# [15] = target: Peroxisome proliferator-activated receptor delta (Homo sapiens) (UniProt Q03181); assay: qHTS assay for small molecule agonists of peroxisome proliferator-activated receptor delta signaling (AID 588534)
# Peroxisome proliferator-activated receptor delta (Homo sapiens), sequence (Q03181 whole entry, looked up): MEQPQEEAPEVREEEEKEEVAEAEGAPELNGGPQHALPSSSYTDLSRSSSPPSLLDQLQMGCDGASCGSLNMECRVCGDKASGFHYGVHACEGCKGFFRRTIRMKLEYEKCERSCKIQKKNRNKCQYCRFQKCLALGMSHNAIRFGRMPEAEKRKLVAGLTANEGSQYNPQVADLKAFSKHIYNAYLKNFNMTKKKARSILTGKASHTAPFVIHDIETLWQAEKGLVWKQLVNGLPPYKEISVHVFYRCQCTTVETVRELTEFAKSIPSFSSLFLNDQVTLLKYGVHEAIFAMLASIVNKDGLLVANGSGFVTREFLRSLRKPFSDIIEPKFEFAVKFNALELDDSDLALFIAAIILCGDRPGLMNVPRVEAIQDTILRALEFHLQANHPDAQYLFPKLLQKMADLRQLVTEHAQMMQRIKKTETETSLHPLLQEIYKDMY
# How it was run: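 Agonist-mode beta-lactamase reporter readout (CCF4 dye, 2 h at RT) after 18 h at 37 °C exposure to a titration; Hill-equation fitting gave EC50 and maximal response.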
# [16] = qHTS profiling of the MIPE4 collection as inhibitors of Plasmodium falciparum (3D7) proliferation (AID 743344; call rule not given here); settings: P. falciparum 3D7 in erythrocytes, SYBR Green DNA fluorescence, 72 h; at 28.5 µM (top of the series) unless noted
# How it was run: (§1)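 Parasite DNA was quantified by SYBR Green I fluorescence (ex 485, em 535 nm) after overnight lysis in saponin/Triton buffer at room temperature. Cultures at 0.3% parasitemia and 2.5% hematocrit were first exposed to compound for 72 h at 37 C; signals were normalised to artemisinin (0.29 uM) and vehicle wells.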
# [17] = qHTS profiling of the MIPE4 collection as inhibitors of Plasmodium falciparum (DD2) proliferation (AID 743345; call rule not given here); settings: P. falciparum Dd2 in erythrocytes, SYBR Green DNA, 72 h; at 28.5 µM (top of the series) unless noted
# How it was run: as §1
# [18] = Primary qHTS for inhibitors of SARS-S pseudo-typed particle cell entry (AID 1479145); also: nearly all actives have a fitted effect of over 45% in size
# [19] = Primary qHTS for Huh7 cytotoxicity: counterscreen for inhibitors of MERS-S pseudotyped particle cell entry (AID 1479147); settings: outcome: dose series up to 57.1 µM unless noted
# [20] = Primary qHTS for inhibitors of MERS-S pseudo-typed particle cell entry (AID 1479149); also: nearly all actives have a fitted effect of over 60% in size
# [21] = Primary qHTS for Vero E6 cytotoxicity: counterscreen for inhibitors of SARS-S pseudo-typed particle cell entry (AID 1479150); settings: outcome: dose series up to 57.1 µM unless noted
# [22] = Confirmatory qHTS for VERO E6 Cytotoxicity Assay: Counterscreen for SARS-CoV-2 CPE Assay (AID 1508605); also: nearly all actives have a fitted effect of over 60% in size
# [23] = Confirmatory qHTS to identify inhibitors of SARS-CoV-2 cell entry (AID 1645844); also: potency is read from the fitted curve at half-maximal effect; nearly all actives have a fitted effect of over 45% in size
# How it was run: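 Luminescence entry read-out after 48 h: spike-pseudotyped MLV particles (Wuhan-Hu-1, 19-aa C-terminal truncation) added to compound-pretreated (1 h) HEK293-ACE2 cells; Data were normalised to bald PP and spike PP wells.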
# [24] = target: Furin (Homo sapiens) (UniProt P09958); assay: Furin counterscreen qHTS for Zika virus inhibitors (AID 1347149; active = well fitted curve in the direction sought with a large enough effect; an effect the other way counts as inactive or inconclusive;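 also: purified recombinant full-length human furin enzyme at 5 nM; fluorescence gain from furin cutting a BOC-RVRR-AMC peptide substrate over 15 min; top concentration of the series differs between compounds; nearly all actives have a fitted effect of over 70% in size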)
# Furin (Homo sapiens), sequence (P09958 whole entry, looked up): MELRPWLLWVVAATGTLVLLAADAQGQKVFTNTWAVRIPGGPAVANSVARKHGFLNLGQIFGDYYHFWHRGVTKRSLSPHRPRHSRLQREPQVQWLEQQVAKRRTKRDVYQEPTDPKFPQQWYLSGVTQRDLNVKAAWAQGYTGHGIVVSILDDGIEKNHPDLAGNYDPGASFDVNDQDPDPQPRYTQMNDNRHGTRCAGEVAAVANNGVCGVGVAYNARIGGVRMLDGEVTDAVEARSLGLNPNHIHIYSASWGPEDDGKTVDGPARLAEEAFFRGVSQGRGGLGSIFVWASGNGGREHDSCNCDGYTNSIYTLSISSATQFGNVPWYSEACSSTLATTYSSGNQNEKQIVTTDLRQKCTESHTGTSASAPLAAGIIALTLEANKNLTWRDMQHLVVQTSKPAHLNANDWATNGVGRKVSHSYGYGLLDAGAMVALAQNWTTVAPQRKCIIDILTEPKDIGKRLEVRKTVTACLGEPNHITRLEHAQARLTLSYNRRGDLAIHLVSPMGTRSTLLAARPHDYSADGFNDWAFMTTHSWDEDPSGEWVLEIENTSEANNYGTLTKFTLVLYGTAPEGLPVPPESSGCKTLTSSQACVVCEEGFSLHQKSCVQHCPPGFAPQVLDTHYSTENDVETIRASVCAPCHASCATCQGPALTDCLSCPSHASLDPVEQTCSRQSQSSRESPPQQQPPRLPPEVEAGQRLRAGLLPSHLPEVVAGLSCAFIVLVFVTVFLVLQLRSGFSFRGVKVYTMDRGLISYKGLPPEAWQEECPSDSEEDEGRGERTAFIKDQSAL
# How it was run: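 Counterscreen measures cleavage of 2 microM BOC-RVRR-AMC, below its ~15 microM Km, by 5 nM full-length human furin at pH 7.0 after a 15-min compound preincubation. Inhibition derives from the 15-min fluorescence increase at 37C.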
# [25] = tested on: Zika virus NS2B-NS3 protease (unlinked); assay: Optimization of GU AMC qHTS for Zika virus inhibitors: Unlinked NS2B-NS3 protease assay (AID 1347151; active = well fitted curve in the direction sought with a large enough effect; an effect the other way counts as inactive or inconclusive; also: nearly all actives have a fitted effect of over 80% in size)
# How it was run: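 Fluorescence gain (340/450 nm) over 15 min at room temperature, ~20% conversion, gave percent inhibition fitted to a 4-parameter Hill equation; enzyme was unlinked NS2B-NS3 (25 nM final), pH 8.0 Tris buffer.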
# [26] = tested on: Zika virus NS2B-NS3 protease; assay: Primary screen GU AMC qHTS for Zika virus inhibitors (AID 1347154; active = well fitted curve in the direction sought with a large enough effect; an effect the other way counts as inactive or inconclusive; also: nearly all actives have a fitted effect of over 70% in size)
# How it was run: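 Fluorogenic AMC-substrate cleavage by noncovalent NS2B-NS3 protease complex (25 nM, pH 8.0 Tris buffer with Tween 20) followed for 15 minutes at room temperature (~20% conversion). Percent inhibition from ex340/em450 signal change, fitted by 4-parameter Hill equation.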
# [27] = Vero cells viability qHTS for Zika virus inhibitors (AID 1347167; active = well fitted curve in the direction sought with a large enough effect; an effect the other way counts as inactive or inconclusive)
# How it was run: (§2)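 Luminescent ATP readout (CellTiter Glo) after 30 min at 37 degrees C gives viability; cells in DMEM + 4% FBS were treated 24 to 48 hours with compound, following overnight attachment.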
# [28] = HepG2 cells viability qHTS for Zika virus inhibitors (AID 1347168; active = well fitted curve in the direction sought with a large enough effect; an effect the other way counts as inactive or inconclusive)
# How it was run: as §2
# [29] = Tertiary RLuc qRT-PCR qHTS assay for Zika virus inhibitors (AID 1347169; active = well fitted curve in the direction sought with a large enough effect; an effect the other way counts as inactive or inconclusive; also: potency is read from the fitted curve at half-maximal effect; nearly all actives have a fitted effect of over 55% in size)
# How it was run: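 Orthogonal cell-based readout: luminescence measured 1-1.5 hrs after adding live-cell Renilla substrate to Vero cells that had been infected with ZIKV-RLuc (MOI 1-2) post-compound, incubated 48-72 hrs at 37 degrees C.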
# [30] = Primary qHTS for small molecule stabilizers of the endoplasmic reticulum resident proteome: Secreted ER Calcium Modulated Protein (SERCaMP) assay (AID 1508630; active = well fitted curve in the direction sought with a large enough effect; an effect the other way counts as inactive or inconclusive)
# How it was run: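 The SH-SY5Y reporter protocol was run at 3 concentrations up to 38.3 uM (primary) or 11 concentrations (follow-up): 16 h compound, 100 nM thapsigargin for 4 h, then extracellular luciferase luminescence.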
structure (smiles),measurement,setting,value
Cc1ccc(NC(=O)c2cccc(N(C)C)c2)cc1NC(=O)c1ccc(O)cc1,Potency,[1],12.2 µM (active)
same,Potency,[2],inactive
same,Potency,[3],inactive
C[C@@H]1COC(Nc2ccc3ncnc(Nc4ccc(OCc5nccs5)c(Cl)c4)c3c2)=N1,Potency,[1],1.53 µM (active)
same,Potency,[4],1.22 µM (active)
same,Potency,[2],31.6 µM (active)
NC(=O)N1CCC(CC(=O)N2CCC([C@H]3c4ncc(Br)cc4CCc4cc(Cl)cc(Br)c43)CC2)CC1,Potency,[1],inactive
same,Potency,[4],12.2 µM (active)
same,"activity change, negative = inhibition",[3],-87.3%
COc1ccc(S(=O)(=O)Nc2cccnc2Nc2ccc(O)cc2)cc1,Potency,[1],0.273 µM (active)
same,Potency,[3],6.31 µM (active)
same,Potency,[5],0.541 µM (active)
CC=CC[C@@H](C)C(=O)[C@H]1C(=O)N[C@@H](C(C)C)C(=O)N(C)CC(=O)N(C)[C@@H](CC(C)C)C(=O)N[C@@H](C(C)C)C(=O)N(C)[C@@H](CC(C)C)C(=O)N[C@@H](C)C(=O)N[C@H](C)C(=O)N(C)[C@@H](CC(C)C)C(=O)N(C)[C@@H](CC(C)C)C(=O)N(C)[C@@H](C(C)C)C(=O)N1C,Potency,[6],inactive
Nc1nc(N)c2nc(-c3cccc(O)c3)c(-c3cccc(O)c3)nc2n1,Potency,[1],8.63 µM (active)
same,Potency,[2],inactive
O=c1ccc2ccc(O)c(O)c2o1,outcome,[7],inactive
same,outcome,[8],inactive
same,Potency,[1],inactive
same,Potency,[6],inactive
COC1CCC(OC2CC(C3(C)CCC4(CC(O)C(C)C(C(C)/C=C(\C)C(=O)C(C)CC(C)C(=O)O)O4)O3)OC3(OC(C4OC(O)(CO)C(C)CC4C)CC3C)C2C)OC1C (stereo not drawn),Potency,[6],inactive
O=C1Cc2c([nH]c3ccc(Br)cc23)-c2ccccc2N1,outcome,[7],inactive
same,outcome,[8],inactive
Cc1ccc(O)c(N=Nc2ccccc2)n1,outcome,[7],inactive
same,outcome,[8],inactive
CC12C(=O)OC(=O)C1(C)C1CCC2O1 (stereo not drawn),Potency,[9],9.27 µM (active)
same,Potency,[10],4.65 µM (active)
same,Potency,[11],10 µM (active)
same,Potency,[12],inactive
same,outcome,[13],inactive
Cc1cccc(O)c1C,activation,[14],-0.773% (inactive)
same,Potency,[15],inactive
COc1ccc2cc1Oc1ccc(cc1)C[C@H]1c3cc(c(OC)cc3CCN1C)Oc1c(OC)c(OC)cc3c1[C@H](C2)N(C)CC3,"parasite growth, % of DMSO control",[16],31.2%
same,"parasite growth remaining, % of DMSO control (lower = more inhibition)",[17],72.6%
CC(=O)OC[C@@H]1O[C@@H](n2ccc(=O)[nH]c2=O)[C@H](OC(C)=O)[C@H]1OC(C)=O,Potency,[18],inactive
same,outcome,[19],inactive
same,Potency,[20],inactive
same,outcome,[21],inactive
CO[C@@H]1[C@@H](OC2OC(C)C(OC3CC(C)(O)C(OC(=O)CC(C)C)C(C)O3)C(N(C)C)C2O)[C@@H](CC=O)C[C@@H](C)C(=O)/C=C\C2O[C@H]2C[C@@H](C)OC(=O)C[C@H]1OC(C)=O (stereo partly drawn),outcome,[19],inactive
same,Potency,[20],inactive
same,outcome,[21],inactive
CC1(C)CC(=O)c2c(C(F)(F)F)nn(-c3ccc(C(N)=O)c(NC4CCC(OC(=O)CN)CC4)c3)c2C1 (stereo not drawn),Potency,[22],inactive
CC(C)(C)c1nc2c3cc[nH]c(=O)c3c3cc(F)ccc3c2[nH]1,Potency,[23],1.71 µM (active)
Cc1ccc2c(=O)c3cccc(CC(=O)O)c3oc2c1C,Potency,[4],38.5 µM (active)
same,Potency,[2],inactive
same,"activity change, negative = inhibition",[3],-28.2%
C[C@H]1O[C@@H](O[C@H]2[C@@H](O)C[C@H](O[C@H]3[C@@H](O)C[C@H](O[C@H]4CC[C@]5(C)C6CC[C@]7(C)[C@@H](C8=CC(=O)OC8)CC[C@]7(O)C6CC[C@@H]5C4)O[C@@H]3C)O[C@@H]2C)C[C@H](O)[C@@H]1O (stereo partly drawn),Potency,[24],inactive
same,outcome,[25],inactive
same,Potency,[26],inactive
same,Potency,[27],inactive
same,Potency,[28],inactive
same,Potency,[29],0.147 µM (active)
same,Potency,[30],inactive
CN(CCc1ccc(Cl)c(Cl)c1)[C@@H]1CCCC[C@@H]1N1CCCC1,Potency,[26],inactive
